{"source": "PubChem BioAssay AID1376", "about": "(SRMLSC, 2008)", "note": "“And” between values parts separate entries of the source, which are not always exact repeats. Equal entries are not always repeated. In all, about 220,000 compounds went through this assay and about 530 (0.24%) were called active. Rule as the data show it: active = inhibition above about 13%; inconclusive = no clear call, values can overlap the other calls; inactive = below that. The sample as a whole holds a higher share of actives than the screen did. Results with a measured potency or affinity are listed apart. A structure can be active in one record and inactive in another."}
{"target": "Bifunctional protein GlmU (Mycobacterium tuberculosis (strain ATCC 25618 / H37Rv)) (UniProt P9WMN3)", "sequence (P9WMN3 whole entry, looked up)": "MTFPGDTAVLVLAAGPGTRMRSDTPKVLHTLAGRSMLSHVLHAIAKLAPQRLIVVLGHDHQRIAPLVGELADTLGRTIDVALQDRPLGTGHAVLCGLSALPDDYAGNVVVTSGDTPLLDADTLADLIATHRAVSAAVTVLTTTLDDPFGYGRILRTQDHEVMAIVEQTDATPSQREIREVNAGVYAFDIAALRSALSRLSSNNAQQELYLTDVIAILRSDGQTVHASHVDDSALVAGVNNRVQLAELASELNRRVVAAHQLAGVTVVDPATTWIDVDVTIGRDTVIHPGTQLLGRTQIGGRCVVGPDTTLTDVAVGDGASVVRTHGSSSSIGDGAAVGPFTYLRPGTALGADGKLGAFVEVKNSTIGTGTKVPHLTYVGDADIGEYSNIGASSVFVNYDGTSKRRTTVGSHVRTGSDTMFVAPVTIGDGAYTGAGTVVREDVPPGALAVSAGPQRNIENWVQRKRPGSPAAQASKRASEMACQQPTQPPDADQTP", "assay": "inhibition of mycobacterial GlmU enzyme – biochemical, glucosamine-1-phosphate acetyltransferase (AID 1376);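 also: 0% = complete reaction with vehicle and 100% = reaction without substrate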", "conditions": "M. tuberculosis GlmU acetyltransferase enzyme assay; stronger effect = higher value;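 tested at 30 µM in the primary screen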"}
{"smiles": "Cc1cc(N=NC(=O)c2ccccc2)ccc1O", "inhibition": "1.4% (inactive)"}
{"smiles": "O=C(O)C1CCCCC1C(=O)Nc1ccc(F)cc1F", "note": "(configuration not stated)", "inhibition": "5.94% (inactive)"}
{"smiles": "CCOc1cc(/C=N/N=C2/NC(=O)C(CC(=O)O)S2)ccc1OCc1ccc(Cl)cc1", "note": "(configuration not stated)", "inhibition": "0.64% (inactive)"}
{"smiles": "C/C=C(/C)C(=O)Nc1cccc(C2=NOC3(C2)C[C@H](C(N)=O)N(C(=O)COc2ccc(Cl)cc2)C3)c1", "note": "(some centres not stated)", "inhibition": "-3.89% (inactive)"}
{"smiles": "Cc1c(Cl)c([N+](=O)[O-])nn1CCCC(=O)Nc1c(Cl)cccc1Cl", "inhibition": "13.8% (active)"}
{"smiles": "CCc1cc2c(SCC(=O)O)ncnc2s1", "inhibition": "-4.14% (inactive)"}
{"smiles": "CCOC(=O)Cn1c(-c2ccccc2)ccc(C#N)c1=O", "inhibition": "-5.69% (inactive)"}
{"smiles": "Nc1c(C(=O)NC2CC2)sc2nc3c(c(-c4ccco4)c12)CC/C3=C/c1ccco1", "inhibition": "16.9% (active)"}
{"smiles": "COc1ccc(-c2noc(C3CCCN(S(=O)(=O)c4cccc(Cl)c4C)C3)n2)cc1OC", "note": "(configuration not stated)", "inhibition": "1.44% (inactive)"}
{"smiles": "CS(=O)(=O)N1CCC(C(=O)Nc2ccc(OCc3ccccc3)cc2)CC1", "inhibition": "0.13% (inactive)"}
{"smiles": "COc1ccccc1NC(=O)c1cccc(S(=O)(=O)N2CCOCC2)c1", "inhibition": "0.03% (inactive)"}
{"smiles": "O=C(Nc1cccc(O)c1)c1cc2nc(-c3ccccc3)cc(-c3ccccc3)n2n1", "inhibition": "1.52% (inactive)"}
{"smiles": "Cc1ccccc1Oc1ccc(NC(=O)C2CC=CCC2C(=O)O)cc1", "note": "(configuration not stated)", "inhibition": "3.98% (inactive)"}
{"smiles": "C=CCn1c(O)c(C=NCCN2CCOCC2)c(=O)[nH]c1=S", "inhibition": "-1.69% (inactive)"}
{"smiles": "COc1ccc(C2CC(c3ccc(OC)cc3)n3nc(N)nc3N2)cc1", "note": "(configuration not stated)", "inhibition": "1.16% (inactive)"}
{"smiles": "COc1ccc(OCCCC(=O)Nc2cc([N+](=O)[O-])ccc2C)cc1", "inhibition": "0.05% (inactive)"}
{"smiles": "COC(=O)CNC(=O)C1Nc2ccccc2C2C=CCC12", "note": "(configuration not stated)", "inhibition": "3.22% (inactive)"}
{"smiles": "CC(=O)c1ccc(S(=O)(=O)N2CCN(C(=O)/C=C/c3ccc4ccccc4n3)CC2)cc1", "inhibition": "14.1% (active)"}
{"smiles": "CC1=C(C#N)c2nc(N)c(C#N)c(C)c2/C1=C\\c1ccc(OCC(=O)O)c(Cl)c1", "inhibition": "4.55% (inactive)"}
{"smiles": "COc1cc(/C=N/NC(=O)CCn2c3ccccc3c3ccccc32)cc(OC)c1OC", "inhibition": "1.58% (inactive)"}
{"smiles": "Cc1cc(NC(=O)CCCn2nc([N+](=O)[O-])cc2C)no1", "inhibition": "0.02% (inactive)"}
{"smiles": "Cc1ccccc1-n1c(C)cc(/C=C2/C(=N)N3C(c4ccccc4)=CSC3=NC2=O)c1C", "inhibition": "-1.94% (inactive)"}
{"smiles": "CCCCC1(C)OC(=O)C(=Cc2ccc(-c3ccc(Cl)c(C(=O)O)c3)o2)C(=O)O1", "note": "(configuration not stated)", "inhibition": "0.45% (inactive)"}
{"smiles": "CC(C)(CN=C1NS(=O)(=O)c2ccccc21)CNC(=O)CN1C(=O)c2ccccc2C1=O", "inhibition": "0.96% (inactive)"}
{"smiles": "CC1Oc2cc3c(-c4c(O)cc(O)c5c(O)c6c(cc45)OC(C)C(C)C6=O)c(O)cc(O)c3c(O)c2C(=O)C1C", "note": "(configuration not stated)", "inhibition": "16.3% (active) and 8.27% (inactive)"}
{"smiles": "CC(C)=CC(=O)NCc1c(Cl)cccc1-n1cccc1", "inhibition": "23.8% (active)"}
{"smiles": "CCOc1ccc(N=Nc2c(=O)[nH]n3c(=O)c4c([nH]c23)CCCC4)cc1", "inhibition": "4.96% (inactive)"}
{"smiles": "COc1ccc(/C=C/C(=O)NNc2cc(=O)n(C)c(=O)n2C)cc1OC", "inhibition": "3.78% (inactive)"}
{"smiles": "Cc1ccc(-c2nnn(CC(=O)N(Cc3ccco3)C(C(=O)NC(C)(C)C)c3ccncc3)n2)o1", "note": "(configuration not stated)", "inhibition": "6.52% (inactive)"}
{"smiles": "COc1cccc(OCC(Cn2cnc3ccccc32)OC(C)=O)c1", "note": "(configuration not stated)", "inhibition": "-0.44% (inactive)"}
{"smiles": "CN(C)Cc1c(O)ccc2c3c(c(=O)oc12)CCCCC3", "inhibition": "0.45% (inactive)"}
{"smiles": "Cc1ccnc(NC(=O)c2ccc3c(c2)S(=O)(=O)c2ccccc2C3=O)c1", "inhibition": "1.48% (inactive)"}
{"smiles": "CCN(CC)C(=S)SC1=CCS(=O)(=O)C1", "inhibition": "-2.51% (inactive)"}
{"smiles": "COC(=O)c1c(NC(=O)c2nc3ccccc3s2)sc2c1CCN(C(C)=O)C2", "inhibition": "-1.93% (inactive)"}
{"smiles": "COc1ccc(CCNC(=O)c2ccc3ccccc3n2)cc1OC", "inhibition": "1.59% (inactive)"}
{"smiles": "OC(COc1ccc(Br)cc1)CN1CCOCC1", "note": "(configuration not stated)", "inhibition": "-1.6% (inactive)"}
{"smiles": "O=C(CN1C(=O)CCC1=O)NNc1ccc2ccccc2c1", "inhibition": "-8.95% (inactive)"}
{"smiles": "CC(=O)NCc1c(Cl)cccc1-n1cccc1", "inhibition": "-2.69% (inactive)"}
{"smiles": "O=C1N=c2ccccc2=C1c1sc(NS(=O)(=O)c2ccccc2)nc1O", "inhibition": "13.8% (active)"}
{"smiles": "CC1CN(/C(=N\\S(=O)(=O)c2ccccc2)c2ccccc2)CC(C)O1", "note": "(configuration not stated)", "inhibition": "-2.86% (inactive)"}
{"smiles": "O=c1oc2ccccc2c(Nc2cccc(O)c2)c1[N+](=O)[O-]", "inhibition": "1.89% (inactive)"}
{"smiles": "CN(C)c1ccc(/C=C2/C(=O)NC(=O)N(Cc3ccco3)C2=O)cc1", "inhibition": "-4.04% (inactive)"}
{"smiles": "CCCCOc1ccc(Cc2n[nH]c(=S)n2N)cc1", "inhibition": "12.8% (active)"}
{"smiles": "O=C(O)c1ccccc1Nc1ccccc1C(=O)O", "inhibition": "-0.95% (inactive)"}
{"smiles": "Cc1ccc(C)c(NC(=S)NNC(=O)c2csc3c2CCCC3)c1", "inhibition": "-4.85% (inactive)"}
{"smiles": "CCN(C(=O)CN1CCN(S(=O)(=O)c2ccccc2C(F)(F)F)CC1)c1c(N)n(Cc2ccccc2)c(=O)[nH]c1=O", "inhibition": "-6.69% (inactive)"}
{"smiles": "COc1ccc2nc(C)cc(SCC(=O)OC(C)C)c2c1", "inhibition": "-3.07% (inactive)"}
